We go through seven molecules from PubChem BioAssay (Tox21).

A number with no mark means an inactive call. Inconclusive results are not listed. Calls of active or inactive are those of the source. Unless noted, calls follow the shape of the dose curve; as a rule, active = well fitted curve in the direction sought with a large enough effect in the repeat runs; inconclusive = weak or mixed curves; inactive = no such curve, though single readings can be large; an effect the other way counts as inactive or inconclusive.

For assay [1], the target named is Luciferin 4-monooxygenase (Photinus pyralis) (UniProt P08659). Description: qHTS assay to identify small molecule inhibitors of firefly luciferase (AID 1224835). Also: nearly all actives have a fitted effect of over 25% in size. Also: potency is read from the fitted curve at half-maximal effect. Put shortly:
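Inhibition of purified Photinus luciferase is measured by luminescence. Substrate levels (D-luciferin, ATP) sit at their KM values. Each compound is tested in a concentration series.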

The nature of assay [2]: qHTS assay to identify small molecule agonists of the constitutive androstane receptor (CAR) signaling pathway - cell viability counter screen (AID 1224836). Also: nearly all actives have a fitted effect of over 45% in size. Put shortly:
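Multiplexed viability check: HepG2-CYP2B6-hCAR cells, 15-point compound dosing, 0.75 uM PK11195 final, 23 h at 37 C, CellTiter-Fluor fluorescence.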

Assay [3] in a line: qHTS assay to identify small molecule antagonists of the constitutive androstane receptor (CAR) signaling pathway - cell viability counter screen (AID 1224837). Also: nearly all actives have a fitted effect of over 45% in size. In a few lines:
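Counter screen run in HepG2-CYP2B6-hCAR cells: 4 hr settle, compound titration (15 concentrations) with 50 nM CITCO, 23 hr at 37 C/5% CO2, CellTiter-Fluor fluorescence.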

A short description of assay [4]: qHTS assay to identify small molecule antagonists of the estrogen related receptor signaling pathway with the pleiotropic PPARgamma coactivator (PGC) from Tox21 10K library - cell viability counter screen (AID 1224840; active = well fitted cell-killing curve with a large enough effect in the repeat runs, not every such curve was filed as active; also: nearly all actives have a fitted effect of over 40% in size). Put shortly: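 Following seeding of 2,000 PGC/ERR cells/well and 6 hours' incubation, test compounds were delivered in DMSO. The plates then sat 17.5 hours at 37 C before a fluorogenic live-cell protease reagent (CellTiter-Fluor) was read after 30 min.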

Assay [5] in a line: qHTS assay to identify small molecule antagonists of the estrogen related receptor signaling pathway with the pleiotropic PPARgamma coactivator (PGC) from Tox21 10K library (AID 1224841; call rule not given here; also: actives are mostly falling curves and most rising ones were filed inactive; nearly all actives have a fitted effect of over 50% in size). In a few lines:
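qHTS antagonist format: PGC/ERR cells, 2k/well, compound in DMSO by pin transfer after 6 h attachment, 18 h treatment at 37 C, One-Glo luminescence read at 30 min.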

Assay [6] in a line: qHTS assay to identify small molecule agonists of the estrogen related receptor signaling pathway with the pleiotropic PPARgamma coactivator (PGC) from Tox21 10K library (AID 1224842). Also: nearly all actives have a fitted effect of over 15% in size. Put shortly:
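Luminescence from One-Glo (30 min, room temperature) measured after PGC/ERR cells had 18 h at 37 C with pinned compound (23 nL in DMSO). Cells had been seeded at 2,000 per well and pre-incubated 6 h.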

For assay [7], the target named is Thyrotropin receptor (Homo sapiens) (UniProt P16473). Description: qHTS assay to identify small molecule agonists of the thyroid stimulating hormone receptor (TSHR) signaling pathway (AID 1224843; calls by dose curve; also: nearly all actives have a fitted effect of over 45% in size; also: potency is read from the fitted curve at half-maximal effect). Put shortly: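 HEK293 cells stably bearing the thyrotropin receptor were plated at 800 cells/well and challenged with compound (30 min, RT). Accumulated cAMP was quantified via cAMP-d2 competing for cryptate-tagged antibody.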
Chain of Thyrotropin receptor (Homo sapiens) (P16473 whole entry, looked up): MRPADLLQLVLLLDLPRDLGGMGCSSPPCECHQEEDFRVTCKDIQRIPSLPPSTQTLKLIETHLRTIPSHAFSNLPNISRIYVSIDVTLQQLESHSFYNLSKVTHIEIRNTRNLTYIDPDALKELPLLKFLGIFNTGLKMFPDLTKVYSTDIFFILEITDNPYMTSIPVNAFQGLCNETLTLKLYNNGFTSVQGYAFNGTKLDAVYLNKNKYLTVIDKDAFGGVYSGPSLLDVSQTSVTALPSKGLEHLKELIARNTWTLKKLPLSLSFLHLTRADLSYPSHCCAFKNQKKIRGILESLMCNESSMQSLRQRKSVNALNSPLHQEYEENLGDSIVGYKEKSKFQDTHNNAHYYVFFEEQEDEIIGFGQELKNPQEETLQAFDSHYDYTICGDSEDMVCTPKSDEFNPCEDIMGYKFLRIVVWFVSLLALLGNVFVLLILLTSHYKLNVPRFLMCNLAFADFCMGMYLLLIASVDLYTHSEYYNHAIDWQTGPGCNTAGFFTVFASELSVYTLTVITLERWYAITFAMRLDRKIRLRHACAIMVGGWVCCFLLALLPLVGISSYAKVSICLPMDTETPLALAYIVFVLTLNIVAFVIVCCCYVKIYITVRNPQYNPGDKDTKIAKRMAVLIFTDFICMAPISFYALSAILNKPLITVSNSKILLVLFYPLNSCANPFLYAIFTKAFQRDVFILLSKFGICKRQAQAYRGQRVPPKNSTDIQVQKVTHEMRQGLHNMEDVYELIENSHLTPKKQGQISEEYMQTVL

The nature of assay [8]: qHTS assay to identify small molecule agonists of the hypoxia (HIF-1) signaling pathway - cell viability counter screen (AID 1224844; calls by dose curve; also: nearly all actives have a fitted effect of over 50% in size). In a few lines:
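Cells (HRE-bla ME-180, 2,000 per well) sat 5 hrs at 37C, got compound for 17 hrs, were read for CCF4-AM FRET, and were finally lysed with CellTiter-Glo for a 30 min room-temperature luminescence read.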

The nature of assay [9]: qHTS assay to identify small molecule agonists of H2AX (AID 1224845; active = well fitted activation curve with a large enough effect in the signal ratio in the repeat runs, not every such curve was filed as active; the % refers to the signal ratio). In a few lines: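 Phospho-H2AX Ser139 measured by HTRF (ex 320 nm; em 665 and 620 nm) after 24 hr antibody incubation. Compounds, 15 concentrations, 0.76% DMSO, were applied to CHO-K1 cells for 3hr at 37C before lysis.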
A short description of assay [10]: qHTS assay to identify small molecule agonists of the hypoxia (HIF-1) signaling pathway (AID 1224846; active = well fitted activation curve with a large enough effect in the signal ratio in the repeat runs, not every such curve was filed as active; the % refers to the signal ratio). In a few lines: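 A low-serum medium (0.5% dialyzed FBS) holding 2,000 HRE-bla ME-180 cells per well is preincubated for 5 hrs, dosed with compounds by pintool, and kept a further 17 hrs at 37C, 5% CO2 before CCF4-AM FRET detection of beta-lactamase.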
Assay [11] in a line: qHTS assay to identify small molecule agonists of H2AX - cell viability counter screen (AID 1224847; calls by dose curve; also: nearly all actives have a fitted effect of over 30% in size; also: potency is read from the fitted curve at half-maximal effect). Put shortly: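 After overnight plating of 1000 CHO-K1 cells per well, a 15-concentration compound series was applied for 3 hr at 37C. Luminescence from CellTiter-Glo, read following 30 min at room temperature, reflected cell viability.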
Assay [12] in a line: qHTS assay to identify small molecule antagonists of the estrogen related receptor (ERR) signaling pathway from Tox21 library (AID 1224848). Also: nearly all actives have a fitted effect of over 50% in size. In a few lines: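 Reading was by luminescence 30 min after ONE-Glo addition. Before that, ERR cells at 2,000 per well had rested 6 h at 37 C/5% CO2 and then received pin-tooled compounds in DMSO for 18 h at 37 C.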
Assay [13] can be described thus: qHTS assay to identify small molecule agonists of the estrogen related receptor (ERR) signaling pathway from Tox21 library (AID 1224849; calls by dose curve; also: nearly all actives have a fitted effect of over 15% in size). To be noted: ERR reporter cell line, ONE-Glo luciferase, 18 h; at 92.4 µM (top of the series) unless noted. Put shortly: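 Screening used an NTP-provided ERR luciferase cell line. Compounds in DMSO were added 6 h after seeding and left 18 h at 37 C before a 30 min ONE-Glo step and luminescence reading.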

Assay [14] is described as follows: qHTS RealTime-Glo MT Cell Viability Assay in HepG2 cells - 24 hour (AID 1224867). Also: nearly all actives have a fitted effect of over 50% in size. In a few lines: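 qHTS, HepG2, 600 cells/well, RealTime-Glo (NanoLuc + prosubstrate) added with cells; 5 h preincubation; DMSO compound addition; 37 C; luminescence at 0/8/16/24/32/40 h.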
The nature of assay [15]: qHTS RealTime-Glo MT Cell Viability Assay in HEK293 cells - 32 hour (AID 1224868). Also: nearly all actives have a fitted effect of over 50% in size. Also: potency is read from the fitted curve at half-maximal effect. In a few lines:
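Assay medium contained NanoLuc luciferase plus cell-permeant prosubstrate, added with HEK293 cells at 600 cells/well. After 5 h at 37 C/5% CO2 compounds were added; plates stayed at 37 C for 40 h with serial luminescence reads.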

A short description of assay [16]: A CellTox Green Cytotoxicity Assay to monitor cytotoxicity in HEK293 cells - 0 hour (AID 1224869). Also: nearly all actives have a fitted effect of over 50% in size. Put shortly:
(§1)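 Fluorescence intensity, read at 0, 8, 16, 24, 32 and 40 h of compound treatment, reflected dye binding to DNA of dead HEK293 cells; compounds (23 nL, DMSO) were added 5 h after plating cells with reagent.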

The nature of assay [17]: qHTS RealTime-Glo MT Cell Viability Assay in HepG2 cells - 40 hour (AID 1224870). Also: nearly all actives have a fitted effect of over 50% in size. Put shortly:
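Real-time viability: cells seeded at 600 per well together with NanoLuc and cell-permeant prosubstrate, compounds added after 5 h incubation. Luminescence tracked at 0, 8, 16, 24, 32 and 40 h of exposure.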

Assay [18] is described as follows: A CellTox Green Cytotoxicity Assay to monitor cytotoxicity in HEK293 cells - 40 hour (AID 1224871). Also: nearly all actives have a fitted effect of over 45% in size. In a few lines:
as §1

For assay [19], the target named is Nuclear receptor subfamily 1 group I member 3 (Homo sapiens) (UniProt Q14994). The experiment in a line: qHTS assay to identify small molecule antagonists of the constitutive androstane receptor (CAR) signaling pathway (AID 1224838).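 Also: HepG2 cells stably expressing hCAR with CYP2B6 luciferase reporter stimulated by CITCO; nearly all actives have a fitted effect of over 40% in size.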 In a few lines:
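Cell line: HepG2 double-stable for hCAR and CYP2B6-2.2kb reporter. Agonist: CITCO, 50 nM final. Compounds: 15 concentrations, 24 h, 37 C. Detection: ONE-Glo luminescence.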

Assay [20] shares this target. The experiment in a line: qHTS assay to identify small molecule agonists of the constitutive androstane receptor (CAR) signaling pathway (AID 1224839).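 Also: HepG2 cells stably carrying human CAR and a CYP2B6 luciferase reporter; nearly all actives have a fitted effect of over 15% in size.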 In a few lines:
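Using human hepatoma HepG2 cells engineered with hCAR and a CYP2B6-2.2kb reporter, 15-concentration compound series were incubated 24 h alongside PK11195 at 0.75 uM final, with luminescence quantified afterwards.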
% is scaled to controls: 0 for no effect and ±100 for the full control effect.

Chain of Luciferin 4-monooxygenase (Photinus pyralis) (P08659 whole entry, looked up): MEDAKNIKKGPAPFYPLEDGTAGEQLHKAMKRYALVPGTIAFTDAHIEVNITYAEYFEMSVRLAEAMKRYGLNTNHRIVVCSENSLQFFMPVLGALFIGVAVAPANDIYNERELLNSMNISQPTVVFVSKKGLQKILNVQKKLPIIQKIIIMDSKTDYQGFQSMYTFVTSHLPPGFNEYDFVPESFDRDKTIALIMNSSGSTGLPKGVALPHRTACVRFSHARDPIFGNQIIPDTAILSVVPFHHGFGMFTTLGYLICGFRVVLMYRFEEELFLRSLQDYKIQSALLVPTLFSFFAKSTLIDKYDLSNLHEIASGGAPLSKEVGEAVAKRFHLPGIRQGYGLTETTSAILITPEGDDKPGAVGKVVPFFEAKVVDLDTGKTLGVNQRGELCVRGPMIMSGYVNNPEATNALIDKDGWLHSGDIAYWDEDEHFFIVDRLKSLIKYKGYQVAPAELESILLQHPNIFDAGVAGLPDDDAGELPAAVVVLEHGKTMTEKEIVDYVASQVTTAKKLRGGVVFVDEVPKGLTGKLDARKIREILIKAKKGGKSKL
Chain of Nuclear receptor subfamily 1 group I member 3 (Homo sapiens) (Q14994 whole entry, looked up): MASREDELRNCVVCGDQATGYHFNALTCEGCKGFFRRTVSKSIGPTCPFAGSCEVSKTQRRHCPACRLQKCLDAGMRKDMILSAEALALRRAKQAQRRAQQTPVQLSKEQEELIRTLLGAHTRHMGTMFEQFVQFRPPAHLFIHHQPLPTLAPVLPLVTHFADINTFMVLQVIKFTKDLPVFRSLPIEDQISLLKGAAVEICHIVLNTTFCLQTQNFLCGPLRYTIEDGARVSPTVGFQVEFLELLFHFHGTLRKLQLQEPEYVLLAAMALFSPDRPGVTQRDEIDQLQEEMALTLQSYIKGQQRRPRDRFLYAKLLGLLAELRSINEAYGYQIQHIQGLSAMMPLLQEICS

Take `CC(C)(C)c1n[nH]c(=O)n(N)c1=O`: the Potency entry in assay [1], in assay [2], in assay [3], in assay [4], in [5] and in assay [6] was “inactive” throughout. Besides, the Potency entry in [7], in [8], in assay [9], in assay [11], in [12] and in assay [14] was “inactive” each time. Also, the Potency entry in assay [15], in assay [16], in assay [17] and in assay [18] was “inactive” each time. Besides, the result in assay [10] was inactive. Also, in assay [13], the activity change, positive = activation was -7.06%.

Turning to `CCCCCCCOC(=O)c1ccccc1C(=O)OCCCCCCC`, the Potency result in assay [1], in assay [2], in [3], in [19], in assay [4] and in assay [5] was “inactive” each time. For the same molecule, the Potency result in assay [6], in assay [7], in [8], in [9], in assay [11] and in [12] was “inactive” in each case. Further, the Potency entry in assay [14], in [15], in assay [16], in assay [17] and in assay [18] was “inactive” throughout. Also, the outcome in assay [10] was inactive. In [13], the activity change, positive = activation is 1.61%.

Consider `Oc1ccc(-c2ccccc2)c(Cl)c1`, for which the Potency is 39.9 µM (active) in assay [1] and 24.5 µM (active) in assay [15]. Besides, the Potency entry in [2], in assay [3], in [19], in assay [4], in assay [7] and in assay [9] was “inactive” each time. Also, the Potency result in assay [14], in assay [16] and in assay [17] was “inactive” in each case.

Regarding `CCCCNc1c(C(=O)OCC)c(C)nc2c1cnn2CC`, the Potency entry in assay [1], in assay [2], in assay [3], in [19], in assay [4] and in assay [7] was “inactive” each time. Moreover, the Potency entry in [8], in assay [9], in [14], in [17] and in assay [18] was “inactive” each time. Besides, the Potency in assay [15] is 21.3 µM (active).

As to `CCc1c(C(=O)O)c(=O)cnn1-c1ccc(Cl)cc1`, the Potency result in [1], in assay [2], in assay [3], in assay [4], in [5] and in [6] was “inactive” in each case. Moreover, the Potency entry in [7], in [8], in assay [9], in [11], in assay [12] and in assay [14] was “inactive” each time. The Potency entry in [15], in assay [16] and in assay [17] was “inactive” throughout. Further, the call in [10] was inactive. The activity change, positive = activation in assay [13] was 3.84%.

Consider `Cn1cccc1`, for which the Potency entry in assay [1], in assay [2], in assay [3], in assay [4], in assay [5] and in assay [7] was “inactive” throughout. In addition, the Potency entry in [8], in assay [9], in [11], in assay [12], in assay [14] and in assay [15] was “inactive” in each case. The Potency result in [17] and in assay [18] was “inactive” throughout. Further, the molecule was classed as inactive in [10]. For the same molecule, in [13], the activity change, positive = activation is -4.51%.

As for `CC(C)(C)CC(C)(C)c1ccccc1O`, the Potency result in [1], in assay [2], in [3], in assay [20], in assay [4] and in assay [5] was “inactive” throughout. Besides, the Potency result in [6] and in [14] was “inactive” each time. Besides, the Potency in assay [7] is 13.8 µM (active); in assay [11], 90.3 µM (active). The activity change, positive = activation in assay [13] is 1.59%.
